The values below come from the supplement of paper PMC7156485.

Each structure is given as a SMILES string. Counter-ions that a name gives are not always drawn.
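Further: TDF denotes transformed human dermal fibroblasts of mesenchymal origin.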

The first test relates to HCC1569. In words: cell number relative to DMSO (% of DMSO); higher = more cells (less growth inhibition / toxicity). The conditions noted are these: concentration: 10 µM; 24 h. The method, boiled down:
(§1)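 For HCC1569 and TDF cells, compounds at 10 µM were applied for 24 h at 37 °C in triplicate in 384-well plates. Cells were fixed in 3.7% formaldehyde, stained for H1.0 and with DAPI, and imaged at ×10 over six fields per well. The endpoint, H1.0 nuclear intensity or cell number, is shown as percent of the plate control using the median of replicates. Positional effects were smoothed for HCC1569 only.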
As to `Cl.c1ccc2c(CC3=NCCN3)cccc2c1` [Naphazoline hydrochloride], the cell number was 96.1.
The same measure, in the same setting: the figure for `Cc1cc(CS(=O)(=O)c2ccccc2)cc(OCc2ccc(CN3CCC[C@@H]3CO)cc2)c1` [PF-543 hydrochloride] is 95.8; for `CC(C=CC1=C(C)CCCC1(C)C)=CC=CC(C)=CC(=O)O` [Retinoic acid] it is 104; for `CCCCCC=CCC=CCC=CCC=CCCCC(=O)OC(CO)COC(=O)CCCCCCCCCCCCCCCCC` (configuration not stated) [1-Stearoyl-2-arachidonoyl-glycerol] it is 100.

The next test relates to TDF. The test is described as above. The conditions noted are these: concentration: 10 µM; 24 h. The method, boiled down:
as §1
As to `Clc1ccc(Nc2nnc(Cc3ccncc3)c3ccccc23)cc1` [Vatalanib], the cell number turned out to be 103.
Compound `C[C@@H](c1nc(-c2ccc(C#N)cc2)cs1)[C@](O)(Cn1cncn1)c1ccc(F)cc1F` gave a cell number of 95.
On the same count and under the same terms, as for `Cl.NCCCCC(=O)O` [5-Aminovaleric acid hydrochloride], the figure is 107; as for `CNC(=O)c1ccccc1Sc1ccc2c(C=Cc3ccccn3)n[nH]c2c1` [Axitinib], 46.4; as for `CN1CCCC1c1cccnc1.O=C(O)C(O)C(O)C(=O)O.O=C(O)C(O)C(O)C(=O)O` (single isomer, unassigned; (-)) [(-)-Nicotine hydrogen tartrate salt], 103.
`CCCCCCCCCCCCCC=CC(O)C(CO)NC(=O)CCCCC` (configuration not stated) [C6 Ceramide] showed a cell number of 59.7.
On to `O=C(O)CCCc1c[nH]c2ccccc12` [Indole-3-butyric acid], for which the cell number turned out to be 99.
Compound `CC(C[N+](C)(C)C)OC(N)=O.[Cl-]` (configuration not stated) [Bethanechol chloride] came in with a cell number of 100.
